Only some compounds are listed: those with a hit (about 8% of all), similar ones and a draw of the others.
LASV entry inh: Lassa virus entry inhibition | Lassa virus pseudotyped entry inhibition, cell-based qHTS | Potency, µM (highest dose often 49.2 µM), usual class: inhibitors | 18,000 compounds, 4.1% hits | AID 720533
Marburg entry: inhibitors of Marburg virus binding or entry into cells; Potency, µM (highest dose often 49.2 µM), actives largely listed as inhibitors; Marburg virus pseudotype entry/binding inhibition, cell-based; 18,000 compounds, 6.5% hits; AID 720532
Each line names hits and unclear results; the compound was inactive in the other large screens; ! = repeats disagree. Calls follow the shape of the full dose curve; tested in HEK293 cells.

CC1CC[C@@]2(OC1)OC1C(O)C3C4CC[C@H]5CC(O[C@@H]6O[C@@H](CO)[C@H](OC7OC(CO)C(O)C(OC8OCC(O)C(O)[C@H]8O)[C@@H]7O[C@@H]7OC(CO)[C@H](O)[C@@H](O[C@@H]8OC(CO)C(O)C(O)C8O)C7O)C(O)C6O)C(O)C[C@]5(C)C4CC[C@]3(C)C1C2C (some centres not stated)	LASV entry inh 14µM, Marburg entry inconclusive
CCCCCCCC=CC1=CC2(C)CC1(C)C(CCCCCCC)CC2=O (configuration not stated)	Marburg entry inconclusive
C[C@H]1CC[C@H]2C(=O)N(Cc3ccccc3)C[C@@H](O)CN2[C@H]1c1ccc(Br)cc1	none
CC(C)CCON=O	none
COC(=O)C1=C(C)N(Cc2ccccc2)C(=S)NC1CCc1ccccc1 (configuration not stated)	none
Nc1ncnc2c1ccn2[C@@H]1O[C@H](CO)[C@@H](O)[C@H]1O	LASV entry inh 2.5µM, Marburg entry 1.4µM
[Cl-].[Cl-].[Hg+2]	LASV entry inh 3.2µM, Marburg entry 2.8µM
CCC1(C2CCN(Cc3cc4ccccc4o3)CC2)NC(=O)N(CC2COc3ccccc3O2)C1=O (configuration not stated)	Marburg entry 32µM
c1ccc(Cc2nc3ccc(Nc4ncnc5ccccc45)cc3[nH]2)cc1	none
CS(=O)(=O)CCNCc1cc(-c2cc3c(Nc4ccc(OCc5cccc(F)c5)c(Cl)c4)ncnc3s2)cs1	Marburg entry inconclusive
C[C@@H]1CC[C@H]2C(=O)N(Cc3cccc([N+](=O)[O-])c3)C[C@H](O)CN2[C@@H]1c1cccc(Br)c1	none (no result: LASV entry inh)
CN1C2CCC1CC(C(=O)OC(CO)c1ccccc1)C2 (configuration not stated)	none
Nc1ccc(CCN2CCN(c3cccc(C(F)(F)F)c3)CC2)cc1	LASV entry inh inconclusive
COc1cc2c(cc1OC)[C@@H]1O[C@](CCCCN3C(=O)c4ccccc4C3=O)(C2)OC2=C1C(=O)CC(C)(C)C2	none
C[C@]12[C@H](O)CC3C(CC[C@@H]4C[C@@H](O)CC[C@]34C)[C@@]1(O)CC[C@@H]2C1=CC(=O)OC1 (some centres not stated)	LASV entry inh 1.1µM, Marburg entry inconclusive
O=C1CC[C@@]2(O)[C@H]3Cc4ccc(O)c5c4[C@@]2(CCN3CC2CC2)[C@@H]1O5	none
CCN(CC)CCOc1ccc(Cc2ccccc2)cc1	Marburg entry 10µM
COC[C@@H](OC(C)=O)[C@H]1OCc2ccccc2[C@@H]1C=Cc1ccccc1	none
CCN(CCNC(=O)[C@H]1C=C(OC)C(=O)C[C@H](c2ccccc2)[C@@H]1C)C(C)=O	none
CCOC(=O)[C@@H](C)N1[C@H](C)[C@H](c2ccccc2)Oc2cc(Br)ccc2S1(=O)=O	LASV entry inh 14µM, Marburg entry inconclusive
CC(C)CNC(=O)c1cn(C2CCN(Cc3nc4ccccc4s3)CC2)nn1	Marburg entry 2.8µM
NC(=NCCc1ccc(I)cc1)SCCCc1cnc[nH]1	Marburg entry 22µM
Oc1ccc2c3c1O[C@H]1[C@@H](O)CC[C@@]4(O)[C@@H](C2)N(CC2CCC2)CC[C@]314	Marburg entry inconclusive
COc1c2c(cc3c1OCO3)CCN(C)C2	none
Clc1ccc(C(OCCN2CCCCC2)c2ccccc2)cc1 (configuration not stated)	LASV entry inh inconclusive, Marburg entry 12.6µM
CN(C)CCCn1c(-c2nonc2N)nc2cnccc21	Marburg entry inconclusive
CO[C@H]1[C@@H](O)C[C@H](O[C@H]2[C@@H](O)C[C@H](O[C@H]3[C@@H](O)C[C@H](O[C@H]4CC[C@@]5(C)[C@H](CC[C@@H]6[C@@H]5C[C@@H](O)[C@]5(C)[C@@H](C7=CC(=O)OC7)CC[C@]65O)C4)O[C@@H]3C)O[C@@H]2C)O[C@@H]1C	LASV entry inh inconclusive, Marburg entry 7.1µM
CN(C)CCC=C1c2ccccc2CCc2ccccc21	LASV entry inh inconclusive, Marburg entry 10µM
CNC(C)CCC=C(C)C (configuration not stated)	Marburg entry inconclusive
COc1cc(N2CCN(C(C)C)CC2)ccc1Nc1nc(Nc2ccc(F)cc2C(N)=O)c2cc[nH]c2n1	LASV entry inh inconclusive, Marburg entry 14µM
COc1cccc(CN2c3ccc(Br)cc3C(O)CS2(=O)=O)c1 (configuration not stated)	none
c1ccc(CN(CC2=NCCN2)c2ccccc2)cc1	Marburg entry inconclusive
C=C1C2CC[C@@]3(C)C(c4ccoc4)OC(=O)C[C@@]13OC1CC(=O)C(C)(C)C(CC(=O)OC)[C@]12C (some centres not stated)	none
COc1ccccc1N1C(=O)[C@@H]2CSCCS(=O)(=O)N2C1=O	none
CN(C)CC/C=C1/c2ccccc2COc2ccccc21	Marburg entry inconclusive
O=[N+]([O-])c1ccc(F)c([N+](=O)[O-])c1	none
CC(=O)C1=C(C)N(Cc2ccccc2)C(=O)NC1c1cccc(F)c1 (configuration not stated)	none
OCCOCCN1CCN(Cc2cccc(Oc3ccccc3)c2)CC1	none
O=C1[C@H]2[C@@H]3[C@@H](O)[C@H](O)CC(=NOCc4ccccc4)[C@@H]3CC[C@H]2C(=O)N1C1CCCCC1	none (no result: LASV entry inh)
COCOc1cc(OC)ccc1C(=O)C=Cc1ccc2c(c1)OCO2	Marburg entry inconclusive
CCCCCCCCCOc1ccc2[nH]cc(CCN)c2c1	LASV entry inh 35µM!, Marburg entry 10µM
Nc1ccn(C2OC(CO)C(O)C2O)c(=O)n1 (configuration not stated)	LASV entry inh 1.3µM!, Marburg entry 1µM!
CC1CC(C)C(=O)[C@H](C(O)CC2CC(=O)NC(=O)C2)C1 (some centres not stated)	LASV entry inh 5.6µM, Marburg entry 2.5µM
c1ccc(CCCN2CCN(CCOC(c3ccccc3)c3ccccc3)CC2)cc1	LASV entry inh 28.2µM, Marburg entry 11.2µM
CCOC(=O)C1CCCCN1C(=O)c1ccc(-n2cc(NC(=O)c3cccnc3)cn2)cc1 (configuration not stated)	none
CC(C)=CCCC(C)=CCON=C1C[C@@H](O)[C@@H](O)[C@@H]2[C@H]3C(=O)N(Cc4ccc5c(c4)OCO5)C(=O)[C@@H]3CC[C@H]12	none (no result: LASV entry inh)
O=C(Oc1ccccc1)[C@H]1O[C@H]1c1ccccc1	none (no result: LASV entry inh)
CCOC(=O)CCN1C(=O)[C@@H]2[C@H]3[C@H](O)[C@H](O)CC(=NOCc4ccccc4)[C@@H]3CC[C@H]2C1=O	none
C[C@@H]1[C@@H](c2ccccc2)c2cc3ccccc3nc2-c2nc3ccccc3cc2[C@H]1C(=O)N1CCCC1	none
C=C1C2CC[C@@]3(C)C(c4ccoc4)OC(=O)C[C@@]13OC1CC(OC(C)=O)C(C)(C)C(CC(=O)OC)[C@@]12C (some centres not stated)	LASV entry inh inconclusive, Marburg entry 13µM
CCc1ccc(OCc2ccccc2C(=O)Nc2ccc3nc(C)cc(N)c3c2)cc1	LASV entry inh 7.1µM, Marburg entry 4µM
CC(=O)OC[C@H]1O[C@H](C#Cc2ccc(C(C)(C)C)cc2)C=C[C@H]1OC(C)=O	Marburg entry inconclusive
